39 compounds from PubChem BioAssay can be followed below.

Unmarked numbers belong to inactive results. Calls of active or inactive are those of the source.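 The calls were made as follows, unless noted: active = compounds lowering colon cancer cell viability after pretreatment blocking the GSK3B kinase; inactive = the rest.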

The first assay in a line: stimulators of insulin release from INS-1E, primary screen, cell-based, 5 mM glucose, NPC library (AID 1117329;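 active = compound raises insulin release from rat beta cells at 5 mM glucose, no numeric limit stated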; also: reference of the scale not given here). Conditions: rat INS-1E insulin secretion, at 10 µM, active compounds read high.
Consider `CCC(=O)Nc1ccc(O)cc1`, for which the insulin secretion stimulation was -2.2%.
Same read-out and setting: next, `COC(=O)c1cc(S(C)(=O)=O)ccc1OC`: 2%; `Cc1cccc(N(C)C(=S)Oc2ccc3c(c2)CCC3)c1`: 3.9%.
As to `Nc1c(N=Nc2ccc(-c3ccc(N=Nc4cc(S(=O)(=O)O)c5ccccc5c4N)cc3)cc2)cc(S(=O)(=O)O)c2ccccc12`, the insulin secretion stimulation was 2%.
Same read-out and setting: to `CCOC(=O)CN1CCCC1=O` belongs 2.1%; to `COC(=O)[C@H]1[C@H]2C[C@@H]3c4[nH]c5cc(OC)ccc5c4CCN3C[C@H]2C[C@@H](OC(=O)COc2ccc(OC)cc2)[C@@H]1OC`, -1.2%; to `CCCCN(CCCC)C(C(N)=O)c1ccc(OC)cc1` (stereo not drawn), 36.4% (active).
As to `CN[C@@H]1[C@@H](O)[C@@H](O[C@@H]2[C@H](O)[C@H](O[C@H]3OC(CN)=CC[C@H]3N)[C@@H](N)C[C@H]2N)OCC1(C)O` (stereo partly drawn), the insulin secretion stimulation is 0.6%.
Still for that read-out and setting: to `COc1ccc2c(c1)c(CC(=O)OC/C=C(\C)CC/C=C(\C)CCC=C(C)C)c(C)n2C(=O)c1ccc(Cl)cc1` belongs 2.1%.
As for `CCc1ccc(C(=O)C(C)CN2CCCCC2)cc1` (stereo not drawn), the insulin secretion stimulation was 14.3%.
Turning to `O=C(O)c1cc(O)c2c(c1)[O][Bi][O]2`, the insulin secretion stimulation is -0.6%.
On to `CCN(CC)CC(=O)Oc1ccc(NC(C)=O)cc1`, for which the insulin secretion stimulation was -0.7%.
Still for that read-out and setting: next, `C/C=C/c1ccc(O)c(OC)c1`: -0.1%; `O=C(/C=C/c1ccc(O)c(O)c1)O[C@@H]1C[C@@](OC(=O)/C=C/c2ccc(O)c(O)c2)(C(=O)O)C[C@@H](O)[C@@H]1O`: -0.6%; `CCCc1c2oc(C(=O)O)cc(=O)c2cc2c(=O)cc(C(=O)O)n(CC)c12`: 2.6%.
As for `Nc1ccc(C(=O)N2CC3CC(CN(Cc4ccccc4)C3)C2)cc1`, the insulin secretion stimulation was 0.1%.
Still for that read-out and setting: to `Nc1ccc(S(=O)(=O)NCc2ccccc2)cc1` belongs -2.5%.
The same measure, in the same setting: to `Cc1ccccc1C(=O)Nc1ccc(C(=O)N2CCCC(N(C)C)c3ccccc32)cc1` (stereo not drawn) belongs 2.4%; to `CCCCCCCCCCCCCCCC[N+](C)(C)Cc1ccccc1`, 1%.
On the same count and under the same terms, to `O=C(CCCCCCCCC#CI)Oc1ccccc1` belongs -1.7%; to `CCCCOC(=O)CCCCCCCCC(=O)OCCCC`, 2.4%; to `CCN1/C(=C/C=C/c2sc3ccccc3[n+]2CC)Sc2ccccc21`, -0.5%.
In the case of `CCN1CCCC1=O`, the insulin secretion stimulation was 2.6%.
Regarding `CO[C@@H]1[C@@H](O[C@@H]2O[C@H](C)[C@@H](O[C@H]3C[C@@](C)(O)[C@@H](O)[C@H](C)O3)[C@H](N(C)C)[C@H]2O)[C@@H](CC=O)C[C@@H](C)[C@@H](O[C@@H]2CC[C@H](N(C)C)[C@@H](C)O2)/C=C/C=C/C[C@@H](C)OC(=O)C[C@H]1OC(C)=O`, the insulin secretion stimulation is 3.3%.
`O=C1OC2(c3ccccc31)c1cc(Br)c(O)c(Br)c1Oc1c2cc(Br)c(O)c1Br`: the insulin secretion stimulation is 0.5%.
`CC(C)[C@H](N)C(=O)O`: the insulin secretion stimulation was 0.4%.
On the same count and under the same terms, to `CCCCCC[C@@H](CCC)C(=O)O` belongs 0.3%; to `CC(=O)SCC(CC(=O)c1ccc(C)cc1)C(=O)O` (stereo not drawn), 2.9%.
With `OC1(c2ccc(Cl)cc2)CCNCC1`, the insulin secretion stimulation was 6.1%.
Same read-out and setting: to `Oc1cc(O)cc(O)c1` belongs -1.3%; to `CN(C)[C@@H]1C(=O)C(C(N)=O)=C(O)[C@@]2(O)C(=O)C3=C(O)c4c(O)cccc4C[C@H]3C[C@@H]12`, -3%.
On to `C#C[C@]1(O)CC[C@@H]2[C@@H]3CCC4=CCCC[C@@H]4[C@H]3C(=C)C[C@@]21CC`, for which the insulin secretion stimulation is -1.9%.
On the same count and under the same terms, next, `CCc1cc2cc(OC)c(OC)cc2c(Cc2ccccc2)n1`: 15.8%.
The same measure, in the same setting: to `O=C1Nc2ccccc2C1(c1ccc(O)cc1)c1ccc(O)cc1` belongs 0.6%.
Regarding `NC(=O)NS(=O)(=O)c1ccc(Cl)cc1`, the insulin secretion stimulation is 3.4%.
The same measure, in the same setting: to `O=Cc1ccc(O)c(O)c1O` belongs -1.7%.
The same measure, in the same setting: to `O=C(Nc1ccc(Cl)cc1)Nc1ccc(Cl)c(C(F)(F)F)c1` belongs -0.8%; to `CCOC(=O)C(C#N)=C(c1ccccc1)c1ccccc1`, 6.6%.
Still for that read-out and setting: next, `CCCCCOc1ccccc1/C(=C\SC)n1ccnc1`: 3.4%.

A short description of a further assay: growth inhibition of GSK3B-pretreated HCT116 cells – cell-based, CellTiter-Glo, 0.2 to 20 µM (AID 1117336). The following applies: HCT116 viability after GSK3B inhibitor, at 20 µM, active compounds read high. Background: Cellular ATP, detected with luciferase, serves as a proxy for viable cell number.
Take `CCC(=O)Nc1ccc(O)cc1`: the viability decrease is -1%.
On the same count and under the same terms, next, `COC(=O)c1cc(S(C)(=O)=O)ccc1OC`: -2.3%.
Still for that read-out and setting: next, `Cc1cccc(N(C)C(=S)Oc2ccc3c(c2)CCC3)c1`: 33.9%.
For the compound `Nc1c(N=Nc2ccc(-c3ccc(N=Nc4cc(S(=O)(=O)O)c5ccccc5c4N)cc3)cc2)cc(S(=O)(=O)O)c2ccccc12`, the viability decrease was -26.6%.
Take `CCOC(=O)CN1CCCC1=O`: the viability decrease is 1.1%.
As to `COC(=O)[C@H]1[C@H]2C[C@@H]3c4[nH]c5cc(OC)ccc5c4CCN3C[C@H]2C[C@@H](OC(=O)COc2ccc(OC)cc2)[C@@H]1OC`, the viability decrease was 10.9%.
As for `CCCCN(CCCC)C(C(N)=O)c1ccc(OC)cc1` (stereo not drawn), the viability decrease is -5.1%.
For the compound `CN[C@@H]1[C@@H](O)[C@@H](O[C@@H]2[C@H](O)[C@H](O[C@H]3OC(CN)=CC[C@H]3N)[C@@H](N)C[C@H]2N)OCC1(C)O` (stereo partly drawn), the viability decrease is -9.1%.
Same read-out and setting: to `COc1ccc2c(c1)c(CC(=O)OC/C=C(\C)CC/C=C(\C)CCC=C(C)C)c(C)n2C(=O)c1ccc(Cl)cc1` belongs -16.7%.
The same measure, in the same setting: to `CCc1ccc(C(=O)C(C)CN2CCCCC2)cc1` (stereo not drawn) belongs -4.9%; to `O=C(O)c1cc(O)c2c(c1)[O][Bi][O]2`, -0.3%.
The same measure, in the same setting: next, `CCN(CC)CC(=O)Oc1ccc(NC(C)=O)cc1`: 0.8%; `C/C=C/c1ccc(O)c(OC)c1`: 2.5%; `O=C(/C=C/c1ccc(O)c(O)c1)O[C@@H]1C[C@@](OC(=O)/C=C/c2ccc(O)c(O)c2)(C(=O)O)C[C@@H](O)[C@@H]1O`: -72.8%.
With `CCCc1c2oc(C(=O)O)cc(=O)c2cc2c(=O)cc(C(=O)O)n(CC)c12`, the viability decrease is 7.4%.
On the same count and under the same terms, to `Nc1ccc(C(=O)N2CC3CC(CN(Cc4ccccc4)C3)C2)cc1` belongs 1.2%.
As to `Nc1ccc(S(=O)(=O)NCc2ccccc2)cc1`, the viability decrease is -8.1%.
The same measure, in the same setting: to `Cc1ccccc1C(=O)Nc1ccc(C(=O)N2CCCC(N(C)C)c3ccccc32)cc1` (stereo not drawn) belongs 18.9%.
Consider `CCCCCCCCCCCCCCCC[N+](C)(C)Cc1ccccc1`, for which the viability decrease is 99.3% (active).
Still for that read-out and setting: next, `O=C(CCCCCCCCC#CI)Oc1ccccc1`: 56% (active); `CCCCOC(=O)CCCCCCCCC(=O)OCCCC`: 10.4%; `CCN1/C(=C/C=C/c2sc3ccccc3[n+]2CC)Sc2ccccc21`: 99.1% (active).
Same read-out and setting: next, `CCN1CCCC1=O`: 18.7%.
As for `CO[C@@H]1[C@@H](O[C@@H]2O[C@H](C)[C@@H](O[C@H]3C[C@@](C)(O)[C@@H](O)[C@H](C)O3)[C@H](N(C)C)[C@H]2O)[C@@H](CC=O)C[C@@H](C)[C@@H](O[C@@H]2CC[C@H](N(C)C)[C@@H](C)O2)/C=C/C=C/C[C@@H](C)OC(=O)C[C@H]1OC(C)=O`, the viability decrease is 0.2%.
On the same count and under the same terms, to `O=C1OC2(c3ccccc31)c1cc(Br)c(O)c(Br)c1Oc1c2cc(Br)c(O)c1Br` belongs 32.8%; to `CC(C)[C@H](N)C(=O)O`, -2.3%.
On the same count and under the same terms, next, `CCCCCC[C@@H](CCC)C(=O)O`: 1.2%.
Same read-out and setting: next, `CC(=O)SCC(CC(=O)c1ccc(C)cc1)C(=O)O` (stereo not drawn): -5.5%; `OC1(c2ccc(Cl)cc2)CCNCC1`: 13.1%; `Oc1cc(O)cc(O)c1`: -20.3%.
Turning to `CN(C)[C@@H]1C(=O)C(C(N)=O)=C(O)[C@@]2(O)C(=O)C3=C(O)c4c(O)cccc4C[C@H]3C[C@@H]12`, the viability decrease was 98.1% (active).
In the case of `C#C[C@]1(O)CC[C@@H]2[C@@H]3CCC4=CCCC[C@@H]4[C@H]3C(=C)C[C@@]21CC`, the viability decrease is 99.1% (active).
The same measure, in the same setting: next, `CCc1cc2cc(OC)c(OC)cc2c(Cc2ccccc2)n1`: 46.2%; `O=C1Nc2ccccc2C1(c1ccc(O)cc1)c1ccc(O)cc1`: 54.5% (active); `NC(=O)NS(=O)(=O)c1ccc(Cl)cc1`: -3.8%.
With `O=Cc1ccc(O)c(O)c1O`, the viability decrease was 87.5% (active).
On the same count and under the same terms, to `O=C(Nc1ccc(Cl)cc1)Nc1ccc(Cl)c(C(F)(F)F)c1` belongs 99.4% (active); to `CCOC(=O)C(C#N)=C(c1ccccc1)c1ccccc1`, -0.55%; to `CCCCCOc1ccccc1/C(=C\SC)n1ccnc1`, -71.1%.
